Screens deposited in PubChem BioAssay by National Center for Advancing Translational Sciences (NCATS).
An excerpt weighted towards active compounds, which were near 19% of everything screened.
ELG1 DNA repair – ELG1-dependent DNA repair inhibition | HEK293T ELG1-luciferase reporter, luminescence, 16 h; DNA damage induced by 5-fluorouridine | Potency, µM (titrated, usually from 46.1 µM), for inactives: at the highest dose activity change, negative = inhibition, hits mostly inhibitors | 330,000 tested, 2.3% active; also: potency is read from the fitted curve at half-maximal effect; nearly all actives have a fitted effect of over 55% in size
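DMSO vehicle served as the neutral condition. Each well held 2,000 cells given 5-fluorouridine plus compound; after 16 hr at 37 °C/5% CO2, ONE-Glo was added and luciferase measured 30 min later.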
IL-1B inflam inh – inhibitors of inflammasome signaling (IL-1 beta secretion); activity change, % at 57.5 µM; 360,000 tested, 4.7% active; AID 743279; THP-1 LPS/ATP IL-1B secretion, AlphaLISA, 16 h; active compounds read low; in the data active = activity change below about -50%; inconclusive = mostly about -30% to -49%
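Secreted IL-1B measured by AlphaLISA bead assay after 16 h compound exposure of THP-1 cells; compounds (final up to 57.5 uM) added 1 h before LPS (250 ng/mL) and ATP (1.25 mM) stimulation; lower signal means less secretion.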
TDP1 cell noCPT – qHTS for Inhibitors of human tyrosyl-DNA phosphodiesterase 1 (TDP1): qHTS in cells in absence of CPT. DT40 Tdp1-/- hTDP1 cells, no CPT, ATP luminescence, 48 h. Potency, µM (highest dose often 46.2 µM), without a hit: top-dose activity change, negative = growth inhibition, usual class: inhibitors. 420,000 tested, 15% active. AID 686978, 2013; also: potency is read from the fitted curve at half-maximal effect; nearly all actives have a fitted effect of over 55% in size
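DT40 Tdp1-/-;hTDP1 cells, no CPT (DMSO vehicle only), 400 cells/well; compounds pin-transferred; ≥48 hr, 37 °C; CellTiter-Glo 30 min RT dark, luminescence read.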
HT1080 IDH1KD tx – toxicity to HT-1080 IDH1 knockdown cells (counter line); 360,000 tested, 2% active; HT-1080 IDH1 knockdown viability, ATP luminescence, 48 h; Potency, µM (series often up to 46.1 µM), for the others: at the highest dose activity, negative = toxicity, hits mostly cytotoxic;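 also: potency is read from the fitted curve at half-maximal effect; 0% = DMSO wells and -100% = cell-free medium wells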
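Knockdown cells (IDH1KD HT-1080) received compounds 2 h after plating at 750 cells/well and were kept 48 h at 37 °C in 5% FBS RPMI. A CellTiter-Glo luminescence read gave % activity for curve fitting.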
HT1080-NT tox – kills 2HG-producing HT-1080-NT fibrosarcoma cells. Potency, µM (titrated, usually from 46.1 µM), for the others: at the top dose activity, negative = less viability, hits mostly cytotoxic. AID 686970. 360,000 tested, 1.6% active. HT-1080-NT fibrosarcoma viability, CellTiter-Glo ATP luminescence, 48 h;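 also: NT is the 2HG producing partner of a matched IDH1 knockdown line; potency is read from the fitted curve at half-maximal effect; 0% = DMSO-treated cells and -100% = media-only wells without cells; nearly all actives have a fitted effect of over 55% in size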
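750 cells/well, RPMI + 5% FBS; 2 h settle, compound pin-transfer, 48 h at 37 degrees C. CellTiter-Glo 10 min RT, luminescence. Normalized to DMSO and media-only wells.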
TDP1 cell CPT – DT40-hTDP1 cell growth loss with CPT; chicken DT40 Tdp1-/-;hTDP1 cells + 20 nM CPT, ATP luminescence, 48 h; Potency, µM (top dose mostly 46.2 µM), without a hit: at the top dose activity change, negative = growth inhibition, hits mostly inhibitors; 420,000 tested, 12% active; also: potency is read from the fitted curve at half-maximal effect; nearly all actives have a fitted effect of over 55% in size
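Chicken DT40 Tdp1-/- cells stably complemented with human TDP1 were seeded at 400 cells/well in medium containing 20 nM camptothecin, exposed to pin-transferred compounds, and grown at 37 °C for at least 48 hr. Viability was read as ATP luminescence.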
Active calls of the source: *; ? = inconclusive; . = no result given; [ ] = dose if it differs, or a comment. Unless noted, calls follow the shape of the dose curve; as a rule, active = well fitted curve in the direction sought with a large enough effect; inconclusive = small, poorly fitted or top-dose-only effect, or another doubt; inactive = no such curve, though single readings can be large; an effect the other way counts as inactive or inconclusive. Unless noted, % is scaled to controls: 0 for no effect and ±100 for the full control effect.

SMILES	ELG1 DNA repair	IL-1B inflam inh	TDP1 cell noCPT	HT1080 IDH1KD tx	HT1080-NT tox	TDP1 cell CPT
CC1=CN2C(=N)/C(=C/c3ccc(Sc4ccc(Cl)cc4)o3)C(=O)N=C2S1	1%	-69*	-19%	?	?	9%
O=C(NCCN1CCOCC1)c1cnn2c(-c3ccccc3)cc(-c3ccccc3)nc12	?	-55*	23µM*	?	?	?
COc1ccc(-c2cn3c(n2)sc2cc(C(=O)NCc4ccccc4OC)ccc23)cc1	.	.	?	.	.	-8%
COc1ccc2c(c1)C(=O)[C@@H](OC(=O)NCc1ccc3c(c1)OCO3)[C@H](c1ccc(OC)c(Br)c1)O2	18µM*	.	.	.	.	.
COc1ccc(OC)c(NC(=O)Nc2nc(C(N)CCc3ccccc3)cs2)c1 (centres undefined)	.	.	9.2µM*	21µM*	?	7.3µM*
NC(CO)c1csc(Nc2ccc(C(=O)c3ccccc3)cc2)n1 (centres undefined)	.	?	?	-20%	?	-2%
OC(c1ccc(F)cc1)(C1CCCCC1)C(CN1CCOCC1)c1ccccc1 (centres undefined)	-25%	9	-29%	0%	7%	?
Cc1ccc(S(=O)(=O)Oc2cccc(/C=N/n3cnnc3)c2)cc1	?	17	8.2µM*	-29%	-18%	8.2µM*
COc1ccc(C2CC(=O)c3c([nH]c(C(=O)OC4CCCC4)c3C)C2)cc1OC (centres undefined)	.	.	-13%	.	.	-6%
CC(C)Cn1c(N)c(C(=O)COC(=O)CCc2nc3ccccc3s2)c(=O)n(C)c1=O	-26%	17	15µM*	-19%	-20%	?
COCCCN1C(=O)C(CC(=O)NC(c2ccccc2)c2ccccc2)CC(C(=O)N(C(C)C)C(C)C)=C1C (centres undefined)	.	-11	?	12%	14%	?
Cc1ccc(NC(=O)c2cc(S(=O)(=O)N3CCC4(CC3)OCCO4)ccc2F)cc1Cl	.	.	15µM*	.	.	8.2µM*
Cc1ccccc1OCCC(=O)OCC(=O)NNC(=O)c1cccs1	12%	-1	2%	-2%	11%	3%
CCC(Sc1nc2n[nH]c(C)c2c(=N)n1-c1cccc(Cl)c1)C(=O)NCCOC (centres undefined)	-21%	-27	13µM*	?	-28%	23µM*
Cc1ccc(OCCn2nnc3sc4c(c3c2=O)CCC(C(C)(C)C)C4)cc1 (centres undefined)	.	.	-20%	.	.	-23%
COC(=O)c1ccc2c(c1C(=O)OC)CN(S(=O)(=O)C(C)(C)C)[C@@H]2CCO	.	21	2%	9%	14%	18%
CCN(Cc1ccncc1)C(=O)c1ccc(C)c(S(=O)(=O)N2CCCCC2)c1	?	8	?	-1%	0%	?
COc1ccc(NC(=O)N(Cc2ccco2)C2CCN(C(C)=O)CC2)c(OC)c1	.	.	?	.	.	0%
O=C(Nc1cccnc1)c1ccc(COc2cc(Cl)ccc2Cl)o1	?	-2	18µM*	23µM*	?	?
O=C(CC1NCCc2ccccc21)Nc1ccc(Oc2ccccc2)cc1 (centres undefined)	-12%	-153*	?	?	?	?
O=C(NN=C1CCC(=NNC(=O)c2ccccn2)CC1)c1ccccn1	?	-11	-23%	-11%	-17%	2%
Cc1c(C(=O)OC2CCCC2)[nH]c2c1C(=O)CC(c1ccc(C(C)(C)C)cc1)C2 (centres undefined)	.	.	?	.	.	18µM*
CCC(C(=O)O)c1ccccc1 (centres undefined)	.	.	1%	.	.	0%
COc1ccc(-n2nc3c(N4CCC(C(=O)NCC(C)c5ccccc5)CC4)nnc(C)c3c2C)cc1 (centres undefined)	-22%	-96*	?	?	?	?
Cc1ccc(S(=O)(=O)N2CCN(C(C(=O)Nc3ccc(F)cc3)c3ccccc3)CC2)cc1 (centres undefined)	-16%	-14	?	1%	8%	-19%
SMILES	ELG1 DNA repair	IL-1B inflam inh	TDP1 cell noCPT	HT1080 IDH1KD tx	HT1080-NT tox	TDP1 cell CPT
CN(c1nc2ccccc2n2c(C3CC3)nnc12)S(=O)(=O)c1ccccc1	-1%	7	?	0%	0%	-27%
CC1=CC2C(C(O)CC3(C)C2CC(C)C32OCOC23COCO3)C2(C)C/C(=C\O)C(=O)C=C12 (centres undefined)	.	-104*	2.6µM*	7.3µM*	18µM*	1.6µM*
Cc1ccc(SCc2nc(-c3ccc(C(=O)NCc4ccc(Cl)cc4)cc3)oc2C)cc1	.	.	9.2µM*	.	.	15µM*
Cn1c(N)c(C(=O)COC(=O)c2ccccc2C(=O)c2ccc(Cl)c([N+](=O)[O-])c2)c(=O)n(C)c1=O	?	-99*	18µM*	?	?	?
CCOc1ccc(CNC(=O)c2ccc3nc(N4CCOCC4)sc3c2)cc1	-3%	-2	-6%	11%	4%	-16%
COc1cc2c(cc1OC)CN(C(=O)CN1CCN(S(=O)(=O)c3ccccc3Br)CC1)CC2	?	-4	2.1µM*	0%	12%	?
Cc1nc2c(Cl)cccc2c2c1CC(CBr)O2 (centres undefined)	-18%	24	?	-9%	-8%	15µM*
CCc1ccc(NC(=O)CC2C(=O)N(c3cccc(C)c3)C(=O)N2C2CC2)cc1 (centres undefined)	-19%	-3	-26%	-2%	11%	7%
O=C(Cc1ccc(S(=O)(=O)N2CCOCC2)s1)Nc1ccccc1N1CCCC1	?	-1	15µM*	17%	7%	16µM*
